Results taken from PubChem BioAssay (NCATS).
Inconclusive results are not listed. Where a call stands in place of a potency, no number is given. Calls of active or inactive are those of the source. Calls come from the whole dose curve; as a rule, active = well fitted inhibition curve with a large enough effect; inconclusive = small, poorly fitted or top-dose-only effect; inactive = flat fitted curve, though single readings scatter.

Biological target: Voltage-gated inwardly rectifying potassium channel KCNH2 (Homo sapiens) (UniProt Q12809)
Sequence (Q12809 whole entry, looked up): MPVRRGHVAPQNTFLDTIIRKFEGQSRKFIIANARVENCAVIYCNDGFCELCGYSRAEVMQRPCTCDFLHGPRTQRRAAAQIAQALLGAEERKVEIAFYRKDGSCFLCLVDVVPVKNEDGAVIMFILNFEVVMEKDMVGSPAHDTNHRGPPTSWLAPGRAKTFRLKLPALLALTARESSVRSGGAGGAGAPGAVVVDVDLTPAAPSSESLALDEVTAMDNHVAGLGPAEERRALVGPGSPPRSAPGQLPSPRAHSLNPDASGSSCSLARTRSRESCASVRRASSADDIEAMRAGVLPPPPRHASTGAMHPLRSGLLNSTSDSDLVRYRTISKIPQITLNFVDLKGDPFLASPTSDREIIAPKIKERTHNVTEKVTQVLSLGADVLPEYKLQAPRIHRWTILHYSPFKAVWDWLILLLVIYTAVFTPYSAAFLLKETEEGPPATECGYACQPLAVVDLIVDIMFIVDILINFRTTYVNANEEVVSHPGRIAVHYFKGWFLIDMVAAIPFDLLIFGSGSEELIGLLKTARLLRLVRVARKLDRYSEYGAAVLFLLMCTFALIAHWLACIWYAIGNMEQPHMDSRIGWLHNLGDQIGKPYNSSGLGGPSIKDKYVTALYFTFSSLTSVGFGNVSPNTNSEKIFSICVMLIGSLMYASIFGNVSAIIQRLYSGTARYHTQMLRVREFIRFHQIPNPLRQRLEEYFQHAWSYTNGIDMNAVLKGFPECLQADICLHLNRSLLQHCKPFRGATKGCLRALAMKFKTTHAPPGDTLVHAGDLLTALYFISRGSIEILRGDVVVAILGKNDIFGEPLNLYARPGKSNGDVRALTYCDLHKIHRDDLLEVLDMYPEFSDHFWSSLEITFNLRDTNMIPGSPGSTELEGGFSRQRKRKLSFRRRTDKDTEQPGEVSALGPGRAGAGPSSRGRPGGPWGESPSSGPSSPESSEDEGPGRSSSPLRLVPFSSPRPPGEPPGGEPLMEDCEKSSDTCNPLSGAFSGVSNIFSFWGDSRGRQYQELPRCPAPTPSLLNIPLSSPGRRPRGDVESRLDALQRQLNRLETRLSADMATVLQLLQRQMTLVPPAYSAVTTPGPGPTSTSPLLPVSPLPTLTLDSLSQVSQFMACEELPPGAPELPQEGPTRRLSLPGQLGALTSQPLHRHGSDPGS
Assay: qHTS Assay for Small Molecule Inhibitors of the Human hERG Channel Activity (AID 588834);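 note: lower thallium flux fluorescence means stronger hERG block; nearly all actives have a fitted effect of over 50% in size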
Settings: U2OS BacMam hERG, FluxOR thallium flux fluorescence; series mostly up to 46.1 µM
Outline: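 Kinetic FDSS fluorescence; U2OS + hERG BacMam (~100 virus particles/cell); FluxOR Tl+ flux; ~10 min cpd; AC50 (Hill).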
Potency is the fitted concentration of half-maximal effect.

| SMILES | Potency |
| --- | --- |
| CC1CN(S(=O)(=O)c2cccc3cnccc23)CCN1 (stereo not given) | inactive |
| Cc1c(Nc2ncccc2C(=O)O)cccc1C(F)(F)F | inactive |
| Fc1cccc(/C=N/N=C/c2cccc(F)c2)c1 | inactive |
| CC(C)(C)NCC(O)COc1nsnc1N1CCOCC1 (stereo not given) | inactive |
| Fc1ccc(C(OCCCc2cnc[nH]2)c2ccc(F)cc2)cc1 | 1.41 µM (active) |
| O=C(/C=C/c1ccc(O)c(O)c1)OCCc1ccccc1 | inactive |
| CN1CCN(c2cc3c(nn2)Oc2ccccc2N3C)CC1 | inactive |
| CN(C)[C@@H]1C(=O)C(C(=O)NCN2CCCC2)=C(O)[C@@]2(O)C(=O)C3=C(O)c4c(O)cccc4[C@@](C)(O)C3C[C@@H]12 (stereo not given in full) | inactive |
| CCOc1ccc2nc(S(N)(=O)=O)sc2c1 | inactive |
| O=S(=O)(c1cccc2c(I)cccc12)N1CCCNCC1 | 11.2 µM (active) |
| COc1cc(NC(C)CCCN)c2ncccc2c1 (stereo not given) | inactive |
| Cc1ccc(O)c(N=Nc2ccccc2)n1 | inactive |
| CC1(C)[C@@H](O[C@H]2O[C@H](C(=O)O)[C@@H](O)[C@H](O)[C@H]2O[C@@H]2O[C@H](C(=O)O)[C@@H](O)[C@H](O)[C@H]2O)CC[C@]2(C)[C@H]3C(=O)C=C4[C@@H]5C[C@@](C)(C(=O)O)CC[C@]5(C)CC[C@@]4(C)[C@]3(C)CC[C@@H]12 | inactive |
| O=c1[nH]c2cc([N+](=O)[O-])c([N+](=O)[O-])cc2[nH]c1=O | inactive |
| C[C@@H](CN1CCC(Cc2ccccc2)CC1)[C@@H](O)c1ccc(O)cc1 | 0.631 µM (active) |
| CCN1/C(=C/C(C)=O)Sc2ccc(OC)cc21 | inactive |
| CCCCCCCCCCCCCCCCCC(=O)NCC(COP(=O)([O-])OCC[N+](C)(C)C)OCC (stereo not given) | inactive |
| CO/N=C(\C(=O)N[C@@H]1C(=O)N2C(C(=O)O)=C(COC(C)=O)CS[C@H]12)c1csc(N)n1 (stereo in doubt) | inactive |
| CC(C(=O)O)c1ccc(C(=O)c2ccccc2)s1 (stereo not given) | inactive |
| CN(C)c1nc2c(Br)c(Br)c(Br)c(Br)c2[nH]1 | inactive |
